# Screens deposited in PubChem by National Center for Advancing Translational Sciences (NCATS).
# Coupling enz – counter-screen for Giardia aldolase inhibitors: coupling enzyme system; coupling enzyme system counterscreen, AmpLite Red fluorescence; activity change, negative = inhibition, % at 58.2 µM, hits read low; actives 0.67% (n = 290,000); AID 2472; in the data active = activity change below about -30%
#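 First, compound is pin-transferred into glyceraldehyde-3-phosphate coupling-enzyme reagent at 57.5 uM final and held 10 min at RT. Next, substrate, coupling system and AmpLite Red are added. After 20 min RT, fluorescence (525/598 nm) is read.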
# Sfp PPTase inh – inhibitors of Bacillus subtilis Sfp phosphopantetheinyl transferase; Q9F4F7; Biochemical Sfp PPTase activity, qHTS; Potency, µM, actives largely listed as inhibitors; actives 3.5% (n = 310,000);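 also: the enzyme is Sfp with the accession as filed and its product quenches rhodamine fluorescence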
#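 Compounds were incubated with enzyme (final 15 nM) for 15 min at room temperature before substrate addition started the reaction. Fluorescence at 525 nm excitation, 598 nm emission was recorded immediately and after 30 minutes.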
# Tau fibril FP – tau fibrillization inhibition (FP). P10636. AID 1468. K18 P301L tau heparin fibrillization, Alexa594 FP, 6 h. actives 0.39% (n = 280,000). Potency, µM (highest dose often 57.7 µM), actives largely listed as inhibitors; also: nearly all actives have a fitted effect of over 55% in size
# Target sequence (P10636 561-689 P618L limits assumed): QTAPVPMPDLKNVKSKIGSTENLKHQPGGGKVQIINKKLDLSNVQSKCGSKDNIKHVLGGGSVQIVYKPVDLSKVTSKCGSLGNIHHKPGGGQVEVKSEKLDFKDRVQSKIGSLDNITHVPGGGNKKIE
#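 Heparin (20 uM) drove fibril formation of recombinant tau K18 P301L, 15 uM unlabeled with 0.24 uM Alexa 594 label, for 6 hr at 37 C in 100 mM sodium acetate pH 7. Fluorescence polarization (555/632 nm) read 1 hr after 30 uM ThT.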
# Tau ThT inhib – blocks human tau fibril formation measured by thioflavin T; P10636; recombinant tau K18 P301L, heparin-induced fibrillization, ThT fluorescence; Potency, µM (top dose mostly 57.4 µM), usual class: inhibitors; actives 2.1% (n = 270,000); also: nearly all actives have a fitted effect of over 55% in size
#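 ThT emission at 510 nm, taken 1 hr after adding 30 uM dye, quantifies aggregates formed when 20 uM heparin acts on human tau K18 P301L for 6 hr at 37 C.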
# Tau fluor cs – counter-screen for tau fibril formation inhibitors | tau K18 P301L Alexa594 fluorescence, heparin fibrillization | Potency, µM (doses to about 57.7 µM) | actives 0.93% (n = 280,000); also: nearly all actives have a fitted effect of over 55% in size
#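 Human tau K18 P301L (15 uM unlabeled, 0.24 uM Alexa 594-labeled) in 100 mM sodium acetate pH 7 with 20 uM heparin, 6 hr at 37 C. ThT 30 uM added, 1 hr ambient; Alexa 594 FP and total fluorescence read at 555/632 nm.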
# Numbers stand for hits; 0 = inactive; ? = inconclusive; - = no result given; ! = a repeat was not active; [ ] = another dose, or the depositor's remark. Only some compounds are listed: those with a hit (about 5.2% of all), similar ones and a draw of the others. Unless noted, calls follow the shape of the dose curve; as a rule, active = well fitted curve in the direction sought with a large enough effect; inconclusive = small, poorly fitted or top-dose-only effect, or another doubt; inactive = no such curve, though single readings can be large; an effect the other way counts as inactive or inconclusive.
SMILES,Coupling enz,Sfp PPTase inh,Tau fibril FP,Tau ThT inhib,Tau fluor cs
C#C[C@@]1(O)CC[C@@H]2[C@@H]3CCC4=CC(=O)CC[C@@]4(C)[C@H]3CC[C@]21C,0,0,-,-,-
Cc1ccc2c(c1)[C@@H]1CN(C)CC[C@H]1N2,-,0,-,-,-
C=CCn1c(CSc2ccccc2[N+](=O)[O-])n[nH]c1=S,0,?,-,-,-
N#CC1=C(N)Oc2n[nH]c(-c3cccs3)c2C1c1ccco1 (stereo not given),-31,?,?,16µM,?
O=c1[nH]c(=O)n(C2CCCCC2)c(O)c1C1NCCc2ccccc21 (stereo not given),0,35µM,?,?,?
Cc1cccc(-n2c(C)nc3ccccc3c2=O)n1,0,0,0,0,0
Cc1cc(C)cc(N2C(=O)NC(=O)/C(=C/c3cccn3-c3ccc(Cl)cc3)C2=O)c1,0,50µM,0,?,0
CC(=O)O[C@H]1C[C@@H](O[C@@H]2[C@H](C)O[C@H](O[C@@H]3[C@H](C)O[C@H](O[C@@H]4CC[C@@]5(C)[C@@H](CC[C@]6(C)[C@]5(C)C[C@H](O)[C@]5(C)[C@@H](C7=CC(=O)OC7)CC[C@@]56O)C4)C[C@@H]3O)C[C@@H]2O)O[C@@H](C)[C@H]1O[C@H]1O[C@@H](CO)[C@@H](O)[C@@H](O)[C@@H]1O,0,0,-,-,-
C/C(=C\c1ccc(N(C)C)cc1)[N+](=O)[O-],0,0,0,13µM,14µM[quencher]
O=C1NC(=O)C(=Cc2ccc3c(c2)OCO3)C(=O)N1,0,50µM,?,?,0
NC(=O)c1ccc(N=Nc2c(O)[nH]c(=O)[nH]c2=O)cc1,0,0,0,0,0
N[C@@H](Cc1cc(Br)c(O)c(Br)c1)C(=O)O,0,50µM,0,?,0
CN1C(=O)/C(=C\c2ccc(N3CCCCCC3)cc2)C(=O)NC1=S,0,?,0,?,0
CC(=O)CC(c1ccc(O)cc1)c1c(O)c2ccccc2oc1=O (stereo not given),0,0,-,-,-
CC1Oc2cc3c(-c4c(O)cc(O)c5c(O)c6c(cc45)OC(C)C(C)C6=O)c(O)cc(O)c3c(O)c2C(=O)C1C (stereo not given),0,0,?,13µM,13µM[quencher]
CN(C)c1ccc(C(=O)c2ccc(N(C)C)cc2)cc1,0,0,0,?,0
CN(C)C1C(=O)C(C(N)=O)=C(O)C2(O)C(=O)C3=C(O)c4c(O)cccc4C(C)(O)C3C(O)C12 (stereo not given),0,56µM,-,-,-
O=C1NC(=O)C(=Cc2cc(Cl)ccc2OCc2ccc(C(=O)O)cc2)C(=O)N1,0,50µM,0,?,0
COc1ccc(OC)c(-n2c(O)c(C=Nc3c(C)n(C)n(-c4ccccc4)c3=O)c(=O)[nH]c2=S)c1,0,45µM,0,0,0
CN1CC[C@@]2(c3cccc(O)c3)Cc3nc4ccccc4cc3C[C@H]2C1,0,79µM,0,0,0
NCCc1c[nH]c2ccc(O)cc12,0,0,0,0,0
CN1c2ccc([N+](=O)[O-])cc2CC2(C(=O)NC(=O)N(c3ccc(Br)cc3)C2=O)C1c1ccccc1 (stereo not given),0,0,0,16µM,0
Cc1ccc(C=C2C(Cl)=C(Cl)C(Cl)=C2Cl)cc1,0,?,?,16µM,?
CN(C(=O)Cc1ccc(Cl)c(Cl)c1)[C@H](CN1CCCC1)c1cccc(N=C=S)c1,0,50µM,?,0,?
CCn1c(-c2nn(-c3ccccc3)ccc2=O)n[nH]c1=S,0,56µM,0,0,0
SMILES,Coupling enz,Sfp PPTase inh,Tau fibril FP,Tau ThT inhib,Tau fluor cs
CCC(=NCc1cccnc1)c1c(O)n(C2CCCCC2)c(=O)[nH]c1=O,0,0,0,0,0
CCOC(=O)C1CCN(/C=C2/C(=O)NC(=O)N(Cc3ccco3)C2=O)CC1,0,?,?,?,0
CC(C)(C)n1cccc1/C=C1\C(=O)NC(=O)N(c2ccccc2)C1=O,0,0,0,?,0
Cc1cccc(-n2c(=S)[nH]c3ccccc3c2=O)n1,0,50µM,0,0,0
CC1OC(=O)C(C(C)C)NC(=O)C(C(C)C)OC(=O)C(C(C)C)NC(=O)C(C)OC(=O)C(C(C)C)NC(=O)C(C(C)C)OC(=O)C(C(C)C)NC(=O)C(C)OC(=O)C(C(C)C)NC(=O)C(C(C)C)OC(=O)C(C(C)C)NC1=O (stereo not given),0,0,0,0,0
COC(=O)CN1CN(c2ccccc2)C2(CCN(Cc3ccc4ccccc4c3)CC2)C1=O,0,71µM,0,0,0
CN1C(=O)/C(=C/c2ccc(Cl)s2)C(=O)NC1=S,0,13µM,-,-,-
CCOCCCNC(=O)c1c[nH]c2ccc(S(=O)(=O)N(C)c3ccc(Cl)cc3F)cc2c1=O,-,-,?,0,?
O=C1NC(=O)C(Sc2ccccc2[N+](=O)[O-])C(=O)N1,0,20µM,-,-,-
CCOC(=O)c1ccc(NC(=O)c2sc3nc4c(cc3c2N)N2CCC4CC2)cc1,-,-,0,0,0
Nn1c(COc2ccc(Cl)cc2)n[nH]c1=S,0,35µM,0,0,0
C=CCN1C(=O)/C(=C/c2ccc(Br)s2)C(=O)NC1=S,0,40µM,-,-,-
O=C(N=Nc1c(O)[nH]c(=O)[nH]c1=O)C1COc2cc3ccccc3cc2O1 (stereo not given),-30,56µM,?,?,0
CCCCCCCCCC[n+]1cccc([C@@H]2CCCN2C)c1,0,56µM,-,-,-
O=C(Cn1c2c(c(-c3ccccc3Cl)cc1=O)CCC2)N1CCC2(CC1)OCCO2,0,22µM,0,0,0
Cc1c(N=Nc2c(O)[nH]c(=O)[nH]c2=O)c(=O)n(-c2ccccc2)n1C,0,45µM,?,?,0
CC1(C)C[C@H]2C=C(C=O)[C@]3(C=O)C[C@]3(C)[C@H]2C1,0,?,?,14µM,0
O=C(COc1ccc(Br)cc1)N1CCN(C2CCCC2)CC1,0,0,0,0,0
CC1N(P(=O)(c2ccccc2)c2ccccc2)CC(O)(c2ccccc2)CC12CC2 (stereo not given),0,0,0,0,0
Cc1cc(/C=C2\C(=O)NC(=O)N(c3cccc(F)c3)C2=O)c(C)n1-c1ccc(C(=O)O)c(Cl)c1,0,0,-,-,-
O=C1NC(=S)N(C2CC2)C(=O)/C1=C/c1ccc2c(c1)CCN2CCCCl,0,20µM,?,?,0
O=C1NC(=S)N(c2ccc(Cl)cc2)C(=O)/C1=C/N1CCN(C(=O)c2ccco2)CC1,0,45µM,?,0,0
COc1cc(/C=C2\C(=O)NC(=O)N(c3ccccc3)C2=O)c([N+](=O)[O-])cc1OC,0,40µM,0,?,0
O=C1NC(=O)N(c2ccc3c(c2)OCO3)C(=O)/C1=C/c1ccc(N2CCCC2)o1,0,0,0,?,0
COc1ccc(C(CNC(=O)Cc2ccc(Cl)c(Cl)c2)N2CCCCC2)cc1 (stereo not given),-,0,-,-,-
